The text below walks through data of PubChem BioAssay AID652105 (National Center for Advancing Translational Sciences (NCATS), 2013).

The whole screen tested about 330,000 compounds, of which about 4,100 (1.2%) were called active. About 2% were inconclusive and are not listed. This is one part of a sample in which actives are shown more often than they occur. A number with no mark means an inactive call. The calls were made as follows: active = max response of -50% or lower; inconclusive = between -30% and -50%; inactive = -30% or higher.
% is scaled to controls: 0 for no effect and ±100 for the full control effect.

Sequence of Phosphatidylinositol 5-phosphate 4-kinase type-2 alpha (Homo sapiens) (P48426 whole entry, looked up, canonical isoform): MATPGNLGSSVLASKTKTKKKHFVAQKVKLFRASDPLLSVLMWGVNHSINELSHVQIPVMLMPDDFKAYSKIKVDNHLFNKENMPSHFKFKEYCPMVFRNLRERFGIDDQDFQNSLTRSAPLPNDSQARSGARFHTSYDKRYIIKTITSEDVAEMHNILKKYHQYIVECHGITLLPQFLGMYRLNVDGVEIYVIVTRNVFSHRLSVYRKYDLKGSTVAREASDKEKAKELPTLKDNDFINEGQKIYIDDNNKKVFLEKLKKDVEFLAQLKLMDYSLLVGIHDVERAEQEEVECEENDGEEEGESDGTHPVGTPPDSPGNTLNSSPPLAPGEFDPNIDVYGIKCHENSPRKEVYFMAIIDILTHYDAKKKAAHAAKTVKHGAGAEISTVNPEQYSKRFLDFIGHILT

The target of the test is Phosphatidylinositol 5-phosphate 4-kinase type-2 alpha (Homo sapiens) (UniProt P48426). Put plainly: qHTS for Inhibitors of phosphatidylinositol 5-phosphate 4-kinase (PI5P4K). Also: value at the top dose of about 77 µM. To be noted: PI5P4Kalpha enzyme, ADP-Glo luminescence, 60 min; active compounds read low. From the text:
In addition to finding PI5P, we discovered the type II phosphatidylinositol 5-phosphate 4-kinase (PI5P4K) family (alpha, beta, gamma isoforms) that catalyze the conversion of PI5P to PI(4,5)P2. Alternatively, PI(4,5)P2 can also be synthesized through phosphatidylinositol-4-phosphate (PI4P) by the type I phosphatidylinositol 4-phosphate 5-kinases (PI4P5K). These PI5P4K enzymes therefore represent one way by which cells can regulate endogenous PI5P levels and play important roles in insulin signaling and in stress responses.
This proposal aims to identify and optimize specific modulators of human PI5P4K, phosphatidylinositol-5-phosphate 4-kinase (Type II PIPK), a family of kinases that regulate AKT signaling and tumor cell growth. In this project we aim to identify inhibitors of human PI5P4K using a quantitative high-throughput screening approach against the MLSMR containing ~400,000 small molecules.
NIH Chemical Genomics Center [NCGC]
NIH Molecular Libraries Probe Centers Network [MLPCN]
Assay Submitter (PI): Atsuo Sasaki, Beth Israel Deaconess Medical Center
2 microL of PI5P4Kalpha/substrate buffer (columns 1-2, 5-48) are dispensed into Greiner white solid bottom 1536-well assay plates; column 3 receives only PI5P4Kalpha buffer as 0x substrate controls; column 4 receives only substrate buffer as 0x PI5P4Kalpha controls. Final assay buffer consists of 0.038 M HEPES pH 7.4, 0.28 mM EGTA, 0.1% CHAPS, and 5% DMSO (final concentration). Compounds are then transferred via Kalypsys pin tool equipped with 1536-pin array (10 nL slotted pins, V&P Scientific, San Diego, CA). Following addition of compound, 1 microL of ATP (5 microM final concentration, all columns) is added to initiate the reaction. ATP is diluted in an assay buffer consisting of 0.02 M HEPES pH 7.4, 60 mM MgCl2, 15 microM ATP, and 0.1% CHAPS. The plates are then incubated at room temperature for 60 minutes. ADP-Glo reagent 1 is added (2 microL) and plates incubated for 45 minutes, before ADP-Glo reagent 2 (4 microL) is added and plates incubated for 30 minutes. They are then transferred to a ViewLux high-throughput CCD imager (PerkinElmer) wherein single end-point measurements of luminescence are acquired using a clear filter.
A general note: In qHTS, concentration-response curves come from the screen itself.
With `COc1ccc(NC(=O)CSc2nc3ccccc3c(=O)n2C)cc1`, the max response was 0.885%. The result for `COc1cccc(/C=N\NC(=O)C2=NNC(=O)C2C)c1O` (stereo unspecified) reads -72.8% (active); that for `N#C/C(=C(/O)COc1cccc2ccccc12)c1nc2ccccc2[nH]1`, -15.3%; that for `CCCc1ccc(C(O)c2ncc(-c3cccc(OC)c3)[nH]2)cc1` (stereo unspecified), 14%. Consider `Cc1ccc(S(=O)(=O)N2CCC(=O)N([C@H](COCc3ccccc3)C(C)C)CC2)cc1`, for which the max response was -1.43%. For the compound `COCCNc1ncnc2c1ncn2[C@H]1CN(Cc2ccc(OC)cc2)C[C@@H](CO)O1`, the max response is 2.79%. In the case of `N#C/C(=C(/O)COC(=O)COc1ccc(Cl)cc1)c1nc2ccccc2[nH]1` it was -17%. Regarding `O=C(COC(=O)c1cc(S(=O)(=O)N2CCCCC2)ccc1Cl)NCc1ccco1`, the max response is -24.6%.

As to `CCCCCn1nnnc1-c1nc2cc3ccccc3cc2[nH]c1=O`, the max response is -6.84%. The result for `CC(=O)Nc1cc(-c2ccc(N3CCN(C)CC3)cc2)cn2c(-c3ccc(F)cc3)cnc12` reads -9.82%. On to `O=C(NCc1ccco1)c1cccc(-c2ccc3nncn3c2)c1`, for which the max response is 5.11%. In the case of `Cc1ccc(N=C2NC(=O)/C(=C/C=C/c3ccco3)S2)cc1C` it was -76.1% (active); in that of `Cc1ccc2[nH]cc(CCCN3C(=O)c4ccccc4C3=O)c2c1`, -7.36%; in that of `CCC(c1nnnn1Cc1ccco1)N(CCc1ccccc1)Cc1cc2cccc(C)c2[nH]c1=O` (stereo unspecified), -1.38%. For the compound `NC(=O)CCN1CCN(S(=O)(=O)/C=C/c2ccccc2)CC1`, the max response was 0.132%. `NS(=O)(=O)c1ccc(-c2ccc(/C=C3\SC(=O)NC3=O)o2)cc1`: the max response is -52.9% (active). For `CCOc1ccccc1Nc1ccc(C(=O)O)cc1[N+](=O)[O-]`, the max response was -1.68%.

With `COc1cccc(/C=C2\SC(=S)N(CCCC(=O)N3CCOCC3)C2=O)c1`, the max response is 1.86%. For `CC1=C(C(=O)N(C(C)C)C(C)C)CC(CC(=O)NCCCCc2ccccc2)C(=O)N1CCC1=CCCCC1` (stereo unspecified), the max response was -0.015%. As to `Cc1cccc(-c2cnc(C(O)c3ccc4ccccc4c3)[nH]2)c1` (stereo unspecified), the max response is -4.33%. In the case of `CCCNC(=O)c1cc2c(c(-c3cccc(-c4ccc(C#N)cc4)c3)n1)[C@@H](CCO)N(C(=O)CC)C2`, the max response is -0.337%. On to `NC(=O)c1c(NC(=O)CSc2nnc(-c3ccco3)n2N)sc2c1CCCC2`, for which the max response is -79.7% (active).

Turning to `O=C(NCc1ccc(F)cc1)c1cc(C2CCCCN2C(=O)c2cccs2)on1` (stereo unspecified), the max response was -3.15%.

Consider `COc1cccc(CN(C)C(=O)CC[C@H]2O[C@@H](n3cnc4c(NC(=O)c5ccccc5)ncnc43)[C@H](O)[C@@H]2O)c1`, for which the max response was -6.93%. In the case of `CC1(C(=O)NS(=O)(=O)c2ccc(C#N)cc2)CCN1C(=O)CC1CCCC1` (stereo unspecified) it was 0.461%; in that of `CN1OC[C@@H]2CN(C(=O)c3cccc4ccccc34)[C@H](c3ccc(N4CCCCC4)cc3)C[C@@H]21`, -0.774%; in that of `COc1cccc2c(C)c(C(=O)O)[nH]c12`, -63.9% (active). For the compound `COc1ccc(C(O)C(O)(C(=O)OC(C)C)c2ccc(C)cc2)cc1` (stereo unspecified), the max response was -0.92%. In the case of `CN(C(=O)COC(=O)Cc1ccccc1[N+](=O)[O-])C1CCS(=O)(=O)C1` (stereo unspecified) it was 1.78%. In the case of `CCN(CC)CCN(C)C(c1ccnc2ccccc12)c1nnnn1-c1ccc2c(c1)OCCO2` (stereo unspecified) it was -0.0355%. With `CCc1c(C)[nH]c(=S)c(C#N)c1C`, the max response is -67.1% (active).

Consider `COc1cc(/C=C2/C(=O)NN(c3ccc(F)cc3)C2=O)cc([N+](=O)[O-])c1O`, for which the max response was -57.5% (active). Regarding `CCc1nc2ccc(C(=O)NCCNC(C)=O)cn2c1N(CC)Cc1cccc(Br)c1`, the max response was 2.11%. As for `Cc1ccc(/C=N/NC(=O)c2cc3ccccc3cc2O)o1`, the max response is -60.2% (active). `COCCNC(=O)Nc1ccc2nc(-c3ccco3)c(-c3ccco3)nc2c1`: the max response is -88.9% (active). For `Cc1ccc(OCc2n[nH]c(=S)n2-c2ccccc2)cc1`, the max response is -0.211%. For `NC(c1csc(NC(=O)Nc2cccc(C(F)(F)F)c2)n1)C1CCCCC1` (stereo unspecified), the max response was 10.5%. The result for `C=CCOc1cccc(C2C(C(=O)c3ccc(C)o3)=C(O)C(=O)N2CCN2CCOCC2)c1` (stereo unspecified) reads 2.35%; that for `Oc1[nH]c2ccccc2c1N=Nc1c(F)c(F)c(F)c(F)c1F`, 1.14%; that for `COc1c(O)cc2oc(-c3ccc(O)c(O)c3)cc(=O)c2c1O`, -59.1% (active). For the compound `COc1ccc(C(O)c2nc(-c3ccc4c(c3)OCO4)cs2)cc1` (stereo unspecified), the max response was -1.53%. Consider `COC(=O)c1ccc2nc(-c3ccccc3)c(Cc3ccc(OC)cc3C)n2c1`, for which the max response is -3.87%.

Take `N#Cc1cccc(NC(=O)c2cc(C3CCCCN3C(=O)CCc3ccccc3)on2)c1` (stereo unspecified): the max response is -3.06%. Consider `CC(=O)Nc1ccc(C=Cc2ccc([N+](=O)[O-])cc2)cc1`, for which the max response was -5.32%.

`CCOC(=O)C1(C)CCCN(C(=O)c2ccc(F)c(Cl)c2)C1` (stereo unspecified): the max response was -14.5%. Regarding `COCCN1C=C2C(=O)C(C)(OC(=O)C3CCCC3)C(=O)C=C2C=C1c1ccsc1` (stereo unspecified), the max response was -2.59%.
